Reference: PubChem BioAssay AID1159580 (chemical genetic matrix, 2015)
Out of some 5,500 compounds screened, about 2,000 (36%) were called active. Another 18% or so got no clear call; they are omitted. Some of the results follow. Values without a mark were called inactive. No stated cut-off is given here; in the data, active means normalized growth mostly below about 0.91 (no sharp cut-off); inconclusive means no clear call, values can overlap the other calls; inactive means mostly above about 0.92.

Experiment: chemical genetic growth profiling, strain panel (AID 1159580);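 further: tested at 20 µM; growth read once vehicle control cultures reached saturation at 30 °C; 1 = growth at the plate median or of vehicle wells; lower values mean less growth of the strain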
Settings: growth OD

C[C@]12CCC3c4ccc(O)cc4CCC3C1CCC2=O (stereo partly drawn)
normalized growth (S. cerevisiae deletion strains, locus YJR066W, strain TOR1, active compounds read low): 0.953 | normalized growth (S. cerevisiae deletion strains, locus YJR075W, strain HOC1, active compounds read low): 0.977 | normalized growth (S. cerevisiae deletion strains, locus YKL009W, strain mrt4, active compounds read low): 0.905 | normalized growth (S. cerevisiae deletion strains, locus YKL068W, active compounds read low): 1 | normalized growth (S. cerevisiae deletion strains, locus YKL085W, strain MDH1 (second series), active compounds read low): 1.02 | normalized growth (S. cerevisiae deletion strains, locus YKL085W, strain MDH1, active compounds read low): 1.02 | normalized growth (S. cerevisiae deletion strains, locus YKL160W, strain elf1, active compounds read low): 0.994 | normalized growth (S. cerevisiae deletion strains, locus YKR001C, strain vps1, active compounds read low): 0.854 (active) | normalized growth (S. cerevisiae deletion strains, locus YKR026C, strain gcn3, active compounds read low): 1.02 | normalized growth (S. cerevisiae deletion strains, locus YKR091W, strain srl3, active compounds read low): 1.02 | normalized growth (S. cerevisiae deletion strains, locus YLL001W, strain dnm1, active compounds read low): 1.05 | normalized growth (S. cerevisiae deletion strains, locus YLL026W, active compounds read low): 0.999 | normalized growth (S. cerevisiae deletion strains, locus YLL041C, strain sdh2, active compounds read low): 1.02 | normalized growth (S. cerevisiae deletion strains, locus YLR027C, strain aat2, active compounds read low): 0.973 | normalized growth (S. cerevisiae deletion strains, locus YLR039C, strain RIC1, active compounds read low): 0.56 (active) | normalized growth (S. cerevisiae deletion strains, locus YLR058C, strain SHM2, active compounds read low): 0.97 | normalized growth (S. cerevisiae deletion strains, locus YLR102C, strain apc9, active compounds read low): 1 | normalized growth (S. cerevisiae deletion strains, locus YLR113W, strain HOG1, active compounds read low): 0.98 | normalized growth (S. cerevisiae deletion strains, locus YLR221C, strain rsa3, active compounds read low): 1 | normalized growth (S. cerevisiae deletion strains, locus YLR258W, strain gsy2, active compounds read low): 0.975 | normalized growth (S. cerevisiae deletion strains, locus YLR262C, strain YPT6 (second series), active compounds read low): 0.609 (active) | normalized growth (S. cerevisiae deletion strains, locus YLR262C, strain YPT6, active compounds read low): 0.558 (active) | normalized growth (S. cerevisiae deletion strains, locus YLR268W, strain sec22, active compounds read low): 0.976 | normalized growth (S. cerevisiae deletion strains, locus YLR320W, strain mms22, active compounds read low): 0.873 (active) | normalized growth (S. cerevisiae deletion strains, locus YLR330W, strain CHS5, active compounds read low): 1 | normalized growth (S. cerevisiae deletion strains, locus YLR342W, strain FKS1 (second series), active compounds read low): 0.882 | normalized growth (S. cerevisiae deletion strains, locus YLR342W, strain FKS1, active compounds read low): 1 | normalized growth (S. cerevisiae deletion strains, locus YLR357W, strain rsc2, active compounds read low): 1.04 | normalized growth (S. cerevisiae deletion strains, locus YLR370C, strain arc18, active compounds read low): 1.02 | normalized growth (S. cerevisiae deletion strains, locus YLR371W, strain rom2, active compounds read low): 1.02 | normalized growth (S. cerevisiae deletion strains, locus YLR384C, strain iki3, active compounds read low): 1.02 | normalized growth (S. cerevisiae deletion strains, locus YLR418C, strain cdc73, active compounds read low): 0.985 | normalized growth (S. cerevisiae deletion strains, locus YML016C, strain PPZ1, active compounds read low): 0.986 | normalized growth (S. cerevisiae deletion strains, locus YML032C, strain rad52, active compounds read low): 0.924 | normalized growth (S. cerevisiae deletion strains, locus YML120C, strain ndi1, active compounds read low): 1.03 | normalized growth (S. cerevisiae deletion strains, locus YML124C, strain tub3, active compounds read low): 1.02 | normalized growth (S. cerevisiae deletion strains, locus YMR058W, strain fet3, active compounds read low): 0.928 | normalized growth (S. cerevisiae deletion strains, locus YMR078C, strain ctf18, active compounds read low): 0.987 | normalized growth (S. cerevisiae deletion strains, locus YMR125W, strain sto1, active compounds read low): 1.06 | normalized growth (S. cerevisiae deletion strains, locus YMR129W, active compounds read low): 1.02 | normalized growth (S. cerevisiae deletion strains, locus YMR205C, strain PFK2, active compounds read low): 1.03 | normalized growth (S. cerevisiae deletion strains, locus YMR223W, strain ubp8, active compounds read low): 0.987 | normalized growth (S. cerevisiae deletion strains, locus YMR231W, strain pep5, active compounds read low): 0.993 | normalized growth (S. cerevisiae deletion strains, locus YMR307W, strain GAS1, active compounds read low): 0.797 | normalized growth (S. cerevisiae deletion strains, locus YNL067W, strain RPL9B, active compounds read low): 1 | normalized growth (S. cerevisiae deletion strains, locus YNL071W, strain lat1, active compounds read low): 0.937 | normalized growth (S. cerevisiae deletion strains, locus YNL183C, strain NPR1, active compounds read low): 0.936 | normalized growth (S. cerevisiae deletion strains, locus YNL209W, strain ssb2, active compounds read low): 1.02 | normalized growth (S. cerevisiae deletion strains, locus YNL233W, strain BNI4, active compounds read low): 0.976 | normalized growth (S. cerevisiae deletion strains, locus YNL248C, strain rpa49, active compounds read low): 0.956 | normalized growth (S. cerevisiae deletion strains, locus YNL250W, strain rad50, active compounds read low): 0.922 | normalized growth (S. cerevisiae deletion strains, locus YNL271C, strain bni1, active compounds read low): 0.966 | normalized growth (S. cerevisiae deletion strains, locus YNL298W, strain CLA4, active compounds read low): 0.902 (active) | normalized growth (S. cerevisiae deletion strains, locus YNL307C, strain MCK1, active compounds read low): 0.96 | normalized growth (S. cerevisiae deletion strains, locus YNL322C, strain KRE1 (second series), active compounds read low): 1.05 | normalized growth (S. cerevisiae deletion strains, locus YNL322C, strain KRE1, active compounds read low): 1.01 | normalized growth (S. cerevisiae deletion strains, locus YNR049C, strain mso1, active compounds read low): 1.03 | normalized growth (S. cerevisiae deletion strains, locus YNR052C, strain pop2, active compounds read low): 0.917 | normalized growth (S. cerevisiae deletion strains, locus YOL006C, strain TOP1, active compounds read low): 0.838 | normalized growth (S. cerevisiae deletion strains, locus YOL012C, strain htz1): 1.42 | normalized growth (S. cerevisiae deletion strains, locus YOL147C, strain pex11, active compounds read low): 1 | normalized growth (S. cerevisiae deletion strains, locus YOR001W, strain rrp6, active compounds read low): 0.946 | normalized growth (S. cerevisiae deletion strains, locus YOR061W, strain CKA2, active compounds read low): 0.969 | normalized growth (S. cerevisiae deletion strains, locus YOR069W, strain VPS5, active compounds read low): 1 | normalized growth (S. cerevisiae deletion strains, locus YOR070C, strain gyp1, active compounds read low): 0.997 | normalized growth (S. cerevisiae deletion strains, locus YOR080W, strain dia2, active compounds read low): 1.02 | normalized growth (S. cerevisiae deletion strains, locus YOR083W, strain WHI5, active compounds read low): 0.98 | normalized growth (S. cerevisiae deletion strains, locus YOR106W, strain vam3, active compounds read low): 1.02 | normalized growth (S. cerevisiae deletion strains, locus YOR136W, strain idh2, active compounds read low): 0.991 | normalized growth (S. cerevisiae deletion strains, locus YOR144C, strain elg1, active compounds read low): 0.999 | normalized growth (S. cerevisiae deletion strains, locus YOR184W, strain ser1, active compounds read low): 0.714 (active) | normalized growth (S. cerevisiae deletion strains, locus YOR231W, strain MKK1, active compounds read low): 0.969 | normalized growth (S. cerevisiae deletion strains, locus YOR265W, strain rbl2, active compounds read low): 1 | normalized growth (S. cerevisiae deletion strains, locus YOR270C, strain vph1, active compounds read low): 0.831 | normalized growth (S. cerevisiae deletion strains, locus YOR290C, strain snf2, active compounds read low): 0.941 | normalized growth (S. cerevisiae deletion strains, locus YOR316C, strain cot1, active compounds read low): 0.991 | normalized growth (S. cerevisiae deletion strains, locus YPL051W, strain arl3, active compounds read low): 0.934 | normalized growth (S. cerevisiae deletion strains, locus YPL055C, strain LGE1, active compounds read low): 0.863 | normalized growth (S. cerevisiae deletion strains, locus YPL078C, strain atp4, active compounds read low): 0.954 | normalized growth (S. cerevisiae deletion strains, locus YPL106C, strain sse1, active compounds read low): 1.03 | normalized growth (S. cerevisiae deletion strains, locus YPL240C, strain hsp82, active compounds read low): 1.01 | normalized growth (S. cerevisiae deletion strains, locus YPL256C, strain CLN2, active compounds read low): 1.02 | normalized growth (S. cerevisiae deletion strains, locus YPR119W, strain clb2, active compounds read low): 1 | normalized growth (S. cerevisiae deletion strains, locus YPR141C, strain kar3, active compounds read low): 1 | normalized growth (S. cerevisiae deletion strains, locus YPR163C, strain tif3, active compounds read low): 0.927 | normalized growth (S. cerevisiae deletion strains, locus YPR167C, strain met16, active compounds read low): 0.998 | normalized growth (S. cerevisiae deletion strains, strain wtn01, active compounds read low): 0.967 | normalized growth (S. cerevisiae strains, strain wild type, active compounds read low): 1
